What was measured:
Assay in all cases: area under confluence curve of osimertinib + compound combination regimen (DTP regrowth); compare to osimertinib-only DTP control AUC of the same experiment (AUC (confluence x time, arbitrary))
H1975 = system: H1975
Outline: (§1)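 The area under the IncuCyte confluence–time curve, calculated in Prism and taken as the median of triplicates where available, is the value reported. It was measured in EGFR-mutant NSCLC lines that received the EGFR inhibitor either alone, followed by a test compound, or together with a fixed-dose test compound until the persister stage (10–21 days) and then drug-free medium. Medium was refreshed every 3–4 days until the inhibitor-only wells were confluent again.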

HCC2279 = system: HCC2279
Outline: as §1

HCC2935 = system: HCC2935
Outline: as §1

HCC4006 = system: HCC4006
Outline: as §1

HCC827 = system: HCC827
Outline: as §1

II-18 = system: II-18
Outline: as §1

PC9 = settings: test compound dose 10 nM
Outline: as §1

| SMILES | area under confluence curve (H1975; test compound dose 100 nM, dosing schedule: sequential, osimertinib-only DTP control AUC in same experiment: 22617, DMSO control AUC in same experiment: 16540) | area under confluence curve (H1975; test compound dose 100 nM, dosing schedule: upfront, osimertinib-only DTP control AUC in same experiment: 28291, DMSO control AUC in same experiment: 16540) | area under confluence curve (HCC2279; test compound dose 100 nM, dosing schedule: sequential, osimertinib-only DTP control AUC in same experiment: 26096, DMSO control AUC in same experiment: 14404) | area under confluence curve (HCC2279; test compound dose 100 nM, dosing schedule: upfront, osimertinib-only DTP control AUC in same experiment: 33120, DMSO control AUC in same experiment: 14404) | area under confluence curve (HCC2935; test compound dose 100 nM, dosing schedule: sequential, osimertinib-only DTP control AUC in same experiment: 22314, DMSO control AUC in same experiment: 19215) | area under confluence curve (HCC2935; test compound dose 100 nM, dosing schedule: upfront, osimertinib-only DTP control AUC in same experiment: 29846, DMSO control AUC in same experiment: 19215) | area under confluence curve (HCC4006; test compound dose 100 nM, dosing schedule: sequential, osimertinib-only DTP control AUC in same experiment: 12791, DMSO control AUC in same experiment: 18415) | area under confluence curve (HCC4006; test compound dose 100 nM, dosing schedule: upfront, osimertinib-only DTP control AUC in same experiment: 17269, DMSO control AUC in same experiment: 18415) | area under confluence curve (HCC827; test compound dose 100 nM, dosing schedule: sequential, osimertinib-only DTP control AUC in same experiment: 15330, DMSO control AUC in same experiment: 21320) | area under confluence curve (HCC827; test compound dose 100 nM, dosing schedule: upfront, osimertinib-only DTP control AUC in same experiment: 20798, DMSO control AUC in same experiment: 21320) | area under confluence curve (II-18; test compound dose 100 nM, dosing schedule: sequential, osimertinib-only DTP control AUC in same experiment: 8624, DMSO control AUC in same experiment: 11834) | area under confluence curve (II-18; test compound dose 100 nM, dosing schedule: upfront, osimertinib-only DTP control AUC in same experiment: 10856, DMSO control AUC in same experiment: 11834) | area under confluence curve (H1975; test compound dose 10 nM, dosing schedule: sequential, osimertinib-only DTP control AUC in same experiment: 15943, DMSO control AUC in same experiment: 20657) | area under confluence curve (H1975; test compound dose 10 nM, dosing schedule: upfront, osimertinib-only DTP control AUC in same experiment: 27804, DMSO control AUC in same experiment: 20657) | area under confluence curve (HCC2279; test compound dose 10 nM, dosing schedule: sequential, osimertinib-only DTP control AUC in same experiment: 20224, DMSO control AUC in same experiment: 29252) | area under confluence curve (HCC2279; test compound dose 10 nM, dosing schedule: upfront, osimertinib-only DTP control AUC in same experiment: 43517, DMSO control AUC in same experiment: 29252) | area under confluence curve (HCC2935; test compound dose 10 nM, dosing schedule: sequential, osimertinib-only DTP control AUC in same experiment: 6271, DMSO control AUC in same experiment: 13875) | area under confluence curve (HCC2935; test compound dose 10 nM, dosing schedule: upfront, osimertinib-only DTP control AUC in same experiment: 10360, DMSO control AUC in same experiment: 13875) | area under confluence curve (HCC4006; test compound dose 10 nM, dosing schedule: sequential, osimertinib-only DTP control AUC in same experiment: 21234, DMSO control AUC in same experiment: 16638) | area under confluence curve (HCC4006; test compound dose 10 nM, dosing schedule: upfront, osimertinib-only DTP control AUC in same experiment: 19238, DMSO control AUC in same experiment: 16638) | area under confluence curve (HCC827; test compound dose 10 nM, dosing schedule: sequential, osimertinib-only DTP control AUC in same experiment: 8266, DMSO control AUC in same experiment: 27404) | area under confluence curve (HCC827; test compound dose 10 nM, dosing schedule: upfront, osimertinib-only DTP control AUC in same experiment: 13929, DMSO control AUC in same experiment: 27404) | area under confluence curve (II-18; test compound dose 10 nM, dosing schedule: sequential, osimertinib-only DTP control AUC in same experiment: 21122, DMSO control AUC in same experiment: 7080) | area under confluence curve (II-18; test compound dose 10 nM, dosing schedule: upfront, osimertinib-only DTP control AUC in same experiment: 22894, DMSO control AUC in same experiment: 7080) | area under confluence curve (PC9; dosing schedule: sequential, osimertinib-only DTP control AUC in same experiment: 10175, DMSO control AUC in same experiment: 27958) | area under confluence curve (PC9; dosing schedule: sequential, osimertinib-only DTP control AUC in same experiment: 13992, DMSO control AUC in same experiment: 30002) | area under confluence curve (PC9; dosing schedule: sequential, osimertinib-only DTP control AUC in same experiment: 14708, DMSO control AUC in same experiment: 21341) | area under confluence curve (PC9; dosing schedule: upfront, osimertinib-only DTP control AUC in same experiment: 16134, DMSO control AUC in same experiment: 27958) | area under confluence curve (PC9; dosing schedule: upfront, osimertinib-only DTP control AUC in same experiment: 21313, DMSO control AUC in same experiment: 21341) | area under confluence curve (PC9; dosing schedule: upfront, osimertinib-only DTP control AUC in same experiment: 22377, DMSO control AUC in same experiment: 30002) |
| --- | --- | --- | --- | --- | --- | --- | --- | --- | --- | --- | --- | --- | --- | --- | --- | --- | --- | --- | --- | --- | --- | --- | --- | --- | --- | --- | --- | --- | --- | --- |
| C[C@@]1(C(=O)Nc2ccc(F)nc2)CCCN1c1nc(Nc2cc(C3CC3)n[nH]2)c2cccn2n1 + C=CC(=O)Nc1cc(Nc2nccc(-c3cn(C)c4ccccc34)n2)c(OC)cc1N(C)CCN(C)C [osimertinib] | 13500 | 12500 | 24200 | 34700 | 22300 | 22200 | 11000 | 9040 | 12600 | 23300 | 533 | 1400 | – | – | – | – | – | – | – | – | – | – | – | – | – | – | – | – | – | – |
| Cn1cc(CNCC2CCN(c3ncc(C(=O)NO)cn3)CC2)c2ccccc21 [Quisinostat] + C=CC(=O)Nc1cc(Nc2nccc(-c3cn(C)c4ccccc34)n2)c(OC)cc1N(C)CCN(C)C [osimertinib] | – | – | – | – | – | – | – | – | – | – | – | – | 1750 | 5730 | 6370 | 12400 | 6600 | 6240 | 5480 | 4030 | 2780 | 4260 | 426 | 19200 | 2060 | 4770 | 2700 | 1380 | 6010 | 4720 |

Reference: the supplement of paper PMC9794691
